The values that follow come from ChEMBL document CHEMBL1961873, “Compounds: GSK PKIS; Assays: Nanosyn kinase panel” (2012).

Experiment [1] deals with RAC-alpha serine/threonine-protein kinase (Homo sapiens) (UniProt P31749). The conditions noted are these: at 0.1 µM.
For experiment [2] the target is unchanged. The conditions noted are these: at 1 µM.
Experiment [3] concerns the target RAC-beta serine/threonine-protein kinase (Homo sapiens) (UniProt P31751). As to conditions: at 0.1 µM.
For experiment [4] the target is unchanged. The conditions noted are these: at 1 µM.
In experiment [5] the target is RAC-gamma serine/threonine-protein kinase (Homo sapiens) (UniProt Q9Y243). As to conditions: at 0.1 µM.
Experiment [6] shares this target. The conditions noted are these: at 1 µM.
Experiment [7] deals with G protein-coupled receptor kinase 6 (Homo sapiens) (UniProt P43250). The conditions noted are these: at 0.1 µM.
The target is the same in experiment [8]. The conditions noted are these: at 1 µM.
In experiment [9] the target is T1, Rhodopsin kinase GRK7 (Homo sapiens) (UniProt Q8WTQ7).
T1 sequence (whole entry): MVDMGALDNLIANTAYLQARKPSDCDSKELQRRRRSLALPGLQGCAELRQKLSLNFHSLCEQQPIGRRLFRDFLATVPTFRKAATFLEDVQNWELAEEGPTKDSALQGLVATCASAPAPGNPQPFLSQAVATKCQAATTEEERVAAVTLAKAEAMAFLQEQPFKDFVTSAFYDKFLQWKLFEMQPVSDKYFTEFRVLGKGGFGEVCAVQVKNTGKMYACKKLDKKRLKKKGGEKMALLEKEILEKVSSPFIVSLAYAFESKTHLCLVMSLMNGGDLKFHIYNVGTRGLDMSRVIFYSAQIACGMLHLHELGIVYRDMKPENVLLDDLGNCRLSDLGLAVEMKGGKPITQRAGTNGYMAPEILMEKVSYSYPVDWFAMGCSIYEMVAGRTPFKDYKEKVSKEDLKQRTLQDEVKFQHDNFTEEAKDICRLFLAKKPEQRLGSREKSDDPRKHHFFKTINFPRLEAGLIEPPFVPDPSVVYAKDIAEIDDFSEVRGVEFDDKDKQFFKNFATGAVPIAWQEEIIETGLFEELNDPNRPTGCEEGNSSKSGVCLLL
The conditions noted are these: at 0.1 µM.

The target in experiment [10] is T1, Rhodopsin kinase GRK7 (Homo sapiens). The conditions noted are these: at 1 µM.

Sequence of RAC-beta serine/threonine-protein kinase (Homo sapiens) (P31751 whole entry): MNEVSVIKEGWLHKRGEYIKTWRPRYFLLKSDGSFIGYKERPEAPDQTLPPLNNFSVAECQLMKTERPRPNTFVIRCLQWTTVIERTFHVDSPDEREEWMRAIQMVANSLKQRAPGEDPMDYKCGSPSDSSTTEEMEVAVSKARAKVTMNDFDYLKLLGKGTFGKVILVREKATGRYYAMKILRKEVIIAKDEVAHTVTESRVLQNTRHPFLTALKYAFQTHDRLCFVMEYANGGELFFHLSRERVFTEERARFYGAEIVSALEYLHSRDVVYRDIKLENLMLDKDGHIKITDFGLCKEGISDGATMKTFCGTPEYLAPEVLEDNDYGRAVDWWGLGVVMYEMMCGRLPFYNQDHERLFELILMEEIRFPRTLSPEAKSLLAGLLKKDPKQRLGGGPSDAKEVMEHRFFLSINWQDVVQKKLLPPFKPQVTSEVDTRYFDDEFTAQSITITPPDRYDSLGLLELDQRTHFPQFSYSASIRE
Sequence of G protein-coupled receptor kinase 6 (Homo sapiens) (P43250 whole entry, looked up): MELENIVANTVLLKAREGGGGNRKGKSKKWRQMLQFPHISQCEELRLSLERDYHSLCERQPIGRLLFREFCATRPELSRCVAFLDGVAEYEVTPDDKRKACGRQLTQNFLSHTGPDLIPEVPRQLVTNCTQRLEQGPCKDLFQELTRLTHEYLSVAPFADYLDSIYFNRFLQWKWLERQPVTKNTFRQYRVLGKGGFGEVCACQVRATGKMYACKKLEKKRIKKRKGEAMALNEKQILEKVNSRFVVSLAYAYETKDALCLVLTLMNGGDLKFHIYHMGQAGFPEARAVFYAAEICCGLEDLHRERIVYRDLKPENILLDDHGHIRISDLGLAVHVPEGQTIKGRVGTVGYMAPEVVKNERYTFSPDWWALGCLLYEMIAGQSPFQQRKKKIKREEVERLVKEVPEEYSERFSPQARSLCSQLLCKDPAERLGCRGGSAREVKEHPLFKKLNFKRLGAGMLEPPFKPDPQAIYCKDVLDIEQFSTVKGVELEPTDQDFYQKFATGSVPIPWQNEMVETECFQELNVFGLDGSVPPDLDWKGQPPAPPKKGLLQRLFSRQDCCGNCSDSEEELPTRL
Sequence of RAC-gamma serine/threonine-protein kinase (Homo sapiens) (Q9Y243 whole entry): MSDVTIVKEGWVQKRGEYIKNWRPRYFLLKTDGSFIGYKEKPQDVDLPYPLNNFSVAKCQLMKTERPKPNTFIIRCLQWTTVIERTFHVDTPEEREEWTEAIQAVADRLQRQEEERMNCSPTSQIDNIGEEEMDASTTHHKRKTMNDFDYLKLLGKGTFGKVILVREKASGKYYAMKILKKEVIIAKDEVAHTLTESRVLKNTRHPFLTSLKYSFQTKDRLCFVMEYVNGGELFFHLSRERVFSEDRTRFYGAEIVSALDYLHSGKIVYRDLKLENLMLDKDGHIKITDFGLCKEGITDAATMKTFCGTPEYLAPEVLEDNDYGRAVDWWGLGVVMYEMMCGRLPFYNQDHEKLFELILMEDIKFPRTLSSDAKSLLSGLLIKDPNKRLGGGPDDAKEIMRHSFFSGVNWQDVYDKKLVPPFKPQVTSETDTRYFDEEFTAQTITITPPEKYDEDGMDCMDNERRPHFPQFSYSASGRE
Sequence of RAC-alpha serine/threonine-protein kinase (Homo sapiens) (P31749 whole entry): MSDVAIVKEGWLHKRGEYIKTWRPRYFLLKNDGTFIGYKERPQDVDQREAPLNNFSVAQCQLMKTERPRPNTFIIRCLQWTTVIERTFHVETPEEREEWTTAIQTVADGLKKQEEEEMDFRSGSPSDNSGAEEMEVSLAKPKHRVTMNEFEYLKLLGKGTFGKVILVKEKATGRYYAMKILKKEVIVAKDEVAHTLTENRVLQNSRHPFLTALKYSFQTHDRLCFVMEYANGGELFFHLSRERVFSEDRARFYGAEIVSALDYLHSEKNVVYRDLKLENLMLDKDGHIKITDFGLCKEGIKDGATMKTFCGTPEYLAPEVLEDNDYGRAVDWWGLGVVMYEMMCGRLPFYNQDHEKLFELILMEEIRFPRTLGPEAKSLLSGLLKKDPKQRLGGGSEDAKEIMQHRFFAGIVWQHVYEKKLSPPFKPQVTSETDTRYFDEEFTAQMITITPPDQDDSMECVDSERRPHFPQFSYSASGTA

The inhibition is the relative decrease from the control value, in per cent. In the case of `NS(=O)(=O)c1cccc(Nc2cc(-c3ccc(F)cc3)n[nH]2)c1`, the inhibition in [1] amounted to 1.57%; in experiment [2], 2.41%; in experiment [3] it was 3.5%; in [4], 2.66%; in [5], 2.29%; in experiment [6] it was 3.03%. Moreover, the inhibition was determined as 4.03% in experiment [7], 8.09% in [8], 2.68% in experiment [9] and 5.14% in experiment [10].

For `COc1cc2ncnc(Nc3ccc4c(cnn4Cc4ccccc4)c3)c2cc1OC`, the inhibition is -0.49% in [1]; 0.77% in experiment [2]; 0.99% in [3]; 1% in [4]; 0.08% in experiment [5]; 2.09% in experiment [6]. The inhibition is -0.46% in experiment [7], 2.17% in experiment [8], 9.43% in experiment [9] and 2.89% in experiment [10].

On to `CCCN1CCCC(c2ccc(Nc3nc(Nc4cc(F)ccc4C(N)=O)c4cc[nH]c4n3)c(OC)c2)C1` (stereo not given), for which the inhibition in [1] is 0.39%; in experiment [2], 0.27%; in experiment [3], 1.85%; in experiment [4] it was 1.92%; in [5] it was 0.52%; in [6], 2.18%. Also, the inhibition stood at 5.66% in experiment [7], 25.3% in [8], 3.88% in [9] and 16.6% in experiment [10].

With `CN(C)C(=O)O[C@H]1CN[C@H](C#Cc2cc3ncnc(Nc4ccc(OCc5cccc(F)c5)c(Cl)c4)c3s2)C1`, the inhibition in experiment [1] is 0.44%; in experiment [2], 1.13%; in experiment [3], 1.82%; in experiment [4], 1.59%; in experiment [5], 1.22%; in experiment [6] it was -1.3%. Moreover, the inhibition is 3.73% in [7], 0.78% in experiment [8], 2.97% in experiment [9] and 8.33% in [10].

With `NC(=O)c1sc(-n2cnc3ccccc32)cc1OCc1ccccc1Br`, the inhibition in experiment [1] amounted to 1.72%; in experiment [2], 1.07%; in experiment [3] it was 0.68%; in [4], 3.59%; in experiment [5], 1.82%; in [6], 4.09%. For the same molecule, the inhibition came out at 1.41% in experiment [7], 3.01% in [8], 9.12% in experiment [9] and 4.5% in experiment [10].

As to `[O-][S+]1CCN(Cc2ccc(-c3ccc4ncnc(Nc5ccc(OCc6ccccc6)c(Cl)c5)c4c3)o2)CC1`, the inhibition in [1] is 0.1%; in [2] it was -0.3%; in [3], 0.29%; in experiment [4], 1.29%; in [5], 0.15%; in experiment [6], 2.06%. Also, the inhibition is -0.03% in [7], 1.12% in [8], 7.76% in [9] and -2.22% in experiment [10].

In the case of `FC(F)(F)c1ccc(-c2nn3ncccc3c2-c2ccnc(Nc3ccc4c(c3)OCCO4)n2)cc1`, the inhibition in experiment [1] is 0.91%; in experiment [2], 0.98%; in experiment [3], 0.17%; in experiment [4], 0.25%; in [5], -0.63%; in [6], -0.79%. Further, the inhibition stood at 1.14% in experiment [7], 12.6% in [8], 4.88% in experiment [9] and 11.6% in experiment [10].

`Cc1ccc(C(=O)NC2CC2)cc1-c1ccc2[nH]ncc2c1`: the inhibition in [1] was -2.21%; in experiment [2] it was -1.97%; in experiment [3], -3.64%; in [4], -3.23%; in experiment [5], -4.12%; in experiment [6] it was 0.95%. In addition, the inhibition was 1.1% in [7], -1.57% in experiment [8], -1.33% in [9] and -8.83% in experiment [10].

Regarding `NS(=O)(=O)c1ccc(Nc2cc(-c3cccc(O)c3)n[nH]2)cc1`, the inhibition was determined as 0.91% in experiment [1]; 0.58% in experiment [2]; 1.64% in experiment [3]; 3.28% in experiment [4]; 2.49% in experiment [5]; 1.75% in [6]. Besides, the inhibition was found to be 1.19% in experiment [7], 3.55% in experiment [8], 3.02% in experiment [9] and 5.39% in [10].

As to `c1ccc(Cc2nc3ccc(Nc4ncnc5ccccc45)cc3[nH]2)cc1`, the inhibition in experiment [1] is 0.62%; in experiment [2], 0.65%; in experiment [3], 1.38%; in [4], 1.4%; in [5] it was 1.19%; in [6], 0.88%. Moreover, the inhibition in [7] is 3.39%; in experiment [8], 3.05%; in [9], 0.46%; in experiment [10], -1.96%.

On to `COc1cc(Nc2nccc(-c3cnn4ncccc34)n2)cc(OC)c1`, for which the inhibition in [1] was 0.23%; in [2], 0.24%; in [3], 0.16%; in [4], 0.1%; in experiment [5] it was 0.27%; in experiment [6] it was 1.18%. For the same molecule, the inhibition was 0.91% in experiment [7], -0.01% in experiment [8], 6.32% in experiment [9] and 9.43% in [10].

Regarding `CCn1c(-c2nonc2N)nc2ccc(F)cc21`, the inhibition was 0.42% in experiment [1]; 0.42% in [2]; 1.94% in experiment [3]; 2.93% in experiment [4]; 1.09% in experiment [5]; 2.41% in [6]. Moreover, the inhibition is 9.58% in experiment [7], 11.3% in [8], 5.6% in experiment [9] and 11.3% in experiment [10].

Regarding `COc1cc2ncn(-c3cc(OCc4ccccc4S(C)(=O)=O)c(C#N)s3)c2cc1OC`, the inhibition in experiment [1] was 1.44%; in experiment [2], 1.02%; in [3] it was 2.07%; in experiment [4] it was 1.33%; in [5] it was 2.7%; in [6], 1.68%. Further, the inhibition in experiment [7] amounted to 13.8%; in experiment [8], 3.6%; in [9] it was 8.51%; in experiment [10], 40.4%.

With `OCc1ccc(-c2nc(-c3ccccn3)c(-c3ccc4c(c3)OCO4)[nH]2)cc1`, the inhibition came to 1.19% in experiment [1]; 1.53% in experiment [2]; 2.08% in experiment [3]; 2.51% in experiment [4]; 1.57% in experiment [5]; 0.86% in experiment [6]. Moreover, the inhibition is 0.03% in experiment [7], 1.18% in experiment [8], 2.93% in [9] and -2.28% in experiment [10].

Turning to `O=C(Nc1ccc(Oc2ccc3[nH]c(NC(=O)c4ccco4)nc3c2)cc1)Nc1cc(C(F)(F)F)ccc1F`, the inhibition in experiment [1] was -3.62%; in experiment [2], -0.4%; in experiment [3] it was -3.05%; in [4] it was -2.64%; in [5], -3.47%; in experiment [6], -4.94%. The inhibition in experiment [7] is 0.72%; in experiment [8], -4.1%; in [9], -0.48%; in experiment [10], -4.51%.

With `N#Cc1c(NC(=O)c2ccccc2F)sc2c1CCCC2`, the inhibition in experiment [1] is -0.97%; in [2], -1.21%; in [3], -1.71%; in experiment [4] it was -1.01%; in [5] it was -1.05%; in experiment [6], -0.44%. The inhibition is 1.29% in experiment [7], 2.2% in experiment [8], 2.28% in experiment [9] and -1.97% in experiment [10].

For `CCn1c(-c2nonc2N)nc2c(C#CC(C)(C)O)nc(OCCNC)cc21`, the inhibition in experiment [1] was 20.8%; in experiment [2], 67.4%; in [3] it was 33.1%; in experiment [4], 75.3%; in experiment [5], 23.1%; in experiment [6], 68.2%. Further, the inhibition in experiment [7] is 4.94%; in [8], 3.62%; in [9] it was 9.11%; in [10] it was 2.53%.

As for `NC(=O)c1cccc(Nc2nccc(Nc3cccc(F)c3)n2)c1`, the inhibition in experiment [1] was 0.22%; in experiment [2], -0.29%; in experiment [3], 0.22%; in [4], 0.58%; in experiment [5] it was 0.47%; in [6], 3.46%. In addition, the inhibition is 2.83% in [7], 0.77% in experiment [8], 4.02% in experiment [9] and 2.39% in experiment [10].

`C[C@@H](Oc1cc(-n2cnc3ccc(OCC4CCN(C)CC4)cc32)sc1C(N)=O)c1ccccc1C(F)(F)F`: the inhibition in experiment [1] is -0.94%; in [2], -1.34%; in [3], -1.9%; in experiment [4] it was -0.71%; in [5] it was -1.91%; in [6] it was 1.79%. Also, the inhibition is -1.55% in [7], -1.03% in experiment [8], 2.15% in [9] and -2.25% in [10].
